Data: the supplement of paper PMC6555819

Experiments:
Experiment in all cases: PBM binding z-score (relative to random genomic background probes); higher = stronger binding; sequences stand for … in GC…GCGATTGACAGCGTAGAATGAAGG
[1] = test system: FXR:RXRa (NR concentration 270 nM, RXRa partner concentration 90 nM)
Summary of the method: (§1)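 Random background probes are the reference for binding z-scores. These scores derive from regression-normalized fluorescence on custom Agilent 4×180K protein-binding microarrays incubated 1 h with ligand-free nuclear receptor dimers. Binding was detected with antibodies against each partner (one per run).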

[2] = test system: LXRa:RXRa (NR concentration 270 nM, RXRa partner concentration 90 nM)
Summary of the method: as §1

[3] = test system: LXRa homodimer (NR concentration 270 nM)
Summary of the method: as §1

[4] = test system: LXRb:RXRa (NR concentration 270 nM, RXRa partner concentration 90 nM)
Summary of the method: as §1

[5] = test system: LXRb homodimer (NR concentration 270 nM)
Summary of the method: as §1

[6] = test system: PPARa:RXRa (NR concentration 270 nM, RXRa partner concentration 90 nM)
Summary of the method: as §1

[7] = test system: PPARg:RXRa (NR concentration 180 nM, RXRa partner concentration 90 nM)
Summary of the method: as §1

[8] = test system: PPARg:RXRa 270nM:90nM, anti-RXR (NR concentration 270 nM, RXRa partner concentration 90 nM)
Summary of the method: as §1

[9] = test system: PPARg:RXRa 30nM:10nM, anti-RXR (NR concentration 30 nM, RXRa partner concentration 10 nM)
Summary of the method: as §1

[10] = test system: PPARg:RXRa 90nM:30nM, anti-RXR (NR concentration 90 nM, RXRa partner concentration 30 nM)
Summary of the method: as §1

[11] = test system: PPARg:RXRa DBDmut IVT, anti-RXR (DBD mutation: RXRa K156A/R161A, NR concentration 270 nM, RXRa partner concentration 90 nM)
Summary of the method: as §1

[12] = test system: PPARg:RXRa IVT, anti-PPARg (NR concentration 270 nM, RXRa partner concentration 90 nM)
Summary of the method: as §1

[13] = test system: PPARg DBDmut:RXRa IVT, anti-PPARg (DBD mutation: PPARg1 K132A/R137A, NR concentration 270 nM, RXRa partner concentration 90 nM)
Summary of the method: as §1

[14] = test system: PPARg DBDmut IVT, anti-PPARg (DBD mutation: PPARg1 K132A/R137A, NR concentration 270 nM)
Summary of the method: as §1

[15] = test system: PPARg homodimer (NR concentration 180 nM)
Summary of the method: as §1

[16] = test system: PXR:RXRa (NR concentration 270 nM, RXRa partner concentration 90 nM)
Summary of the method: as §1

[17] = test system: PXR homodimer (NR concentration 270 nM)
Summary of the method: as §1

[18] = test system: RARa:RXR (NR concentration 270 nM, RXRa partner concentration 90 nM)
Summary of the method: as §1

[19] = test system: RARa homodimer (NR concentration 270 nM)
Summary of the method: as §1

[20] = test system: RARb:RXRa (NR concentration 270 nM, RXRa partner concentration 90 nM)
Summary of the method: as §1

Sequence	PBM binding z-score [1]	PBM binding z-score [2]	PBM binding z-score [3]	PBM binding z-score [4]	PBM binding z-score [5]	PBM binding z-score [6]	PBM binding z-score [7]	PBM binding z-score [8]	PBM binding z-score [9]	PBM binding z-score [10]	PBM binding z-score [11]	PBM binding z-score [12]	PBM binding z-score [13]	PBM binding z-score [14]	PBM binding z-score [15]	PBM binding z-score [16]	PBM binding z-score [17]	PBM binding z-score [18]	PBM binding z-score [19]	PBM binding z-score [20]
ATCTCTAGGTCAAGATAGTTCAGTGAATGCAAAT	3.96	6.31	4.48	3.62	1.93	4.23	4.92	4.63	2.03	3.66	6.08	6.47	1.92	2.11	2.05	5.27	1.48	3.29	1.32	4.26
TCTCGGAGGACACGAAGGGCAGAGCTTTCCAGAG	0.172	-0.265	-0.59	-0.711	-1.26	-0.128	-0.047	0.753	1.78	1.13	1.13	0.0832	-0.999	-0.906	-0.399	-0.198	-0.159	-0.136	-1.15	1.97
TAGCCTAGGTCATGGGGCAGTATACCACGCGAAC	4.95	3.44	0.357	3.37	0.499	4.39	5.11	4.52	1.89	3.69	1.45	3.74	0.479	0.305	1.67	1.78	-0.439	3.21	-0.03	3.79
CCAGACGGGTGAGAAGGTAACTCAGCCTCGATTA	-0.446	-0.488	-0.527	-0.4	-1.08	0.109	0.208	0.0448	-0.616	-0.191	0.114	0.156	-1.55	-1.37	0.298	-0.708	-0.553	-0.463	-0.518	-0.128
CCTACTGGGCCAAAGGTCATTCATTCCAATGCTC	4.99	5.4	5.18	5.18	1.33	6.7	12.2	10.6	10.6	11.8	5.26	6.63	2.52	-0.185	4.56	5.58	2.49	6.3	1.85	4.46
AGTACGAGGGCACGCTGAGTTGATAGCAGAGTAG	0.909	0.941	-0.408	0.078	-0.497	1.63	1.26	0.976	-0.181	0.652	2.66	2.52	0.166	0.462	0.0101	1.4	0.398	0.957	-0.0662	2.64
CCTGCTAGGTCCTGGTCAGCTAATCTACAGTATG	-0.334	-0.452	-0.575	-0.318	-1.07	-0.283	-0.294	-0.442	-0.574	-0.403	0.239	-0.294	-1.02	-0.479	-0.652	-0.461	-0.864	-0.0873	-0.971	0.56
CATACTAGGTCACAGAGGTCAAAGTCCGTGCGTA	6.69	6.83	7.84	6.16	2.94	6.09	8.98	7.72	5.14	7.44	7.7	8.21	1.7	0.913	4.99	6.49	11.3	6.62	2.6	5.27
TCTTGTAGATCAAGCAGGTTAAGAAAGCCTGAGT	0.0308	0.414	-0.381	0.385	-0.415	0.741	-0.57	1.21	2.46	1.7	1.72	0.78	0.218	0.401	0.138	0.519	0.388	0.546	-0.0455	0.228
ATACCAAGGTGGTCGTGAGGTCGTTGATACTAAC	1.49	0.821	0.382	1.05	-0.378	1.21	0.268	0.0614	-0.274	-0.258	-0.434	0.335	0.113	0.0753	0.722	2.61	1.69	1.99	0.748	1.08
TCAAGCAGGCCAGAGGGTCACTCAAGAGGTACGG	1.15	0.997	-0.238	1.22	-1	2.59	1.67	2.69	2.51	2.67	1.38	0.884	-1.19	-1.55	0.379	1.65	-0.357	2.52	-0.42	2.51
CAAACTAGGTCACGAAAGTTCAAAGTCGAATGAC	6.48	7.84	8.43	6.15	1.48	6.14	9.94	8.29	6.58	8.35	8.72	9.1	2.45	4.02	4.73	7.11	8.3	6.02	2.95	5.27
GTACCAAGGTGAATAGGTCGTGGATGAGTAGGCG	1.25	1.07	-0.132	0.395	-0.586	2.47	1.85	2.35	0.297	1.3	2.1	2.87	0.27	-0.568	1.84	0.978	-0.029	2.11	0.457	2.09
AGAACGAGGGCACGCTGAGTTGGTAGCAGAGTAG	0.682	0.402	-0.489	-0.113	-0.719	1.87	1.62	1.46	-0.03	0.942	4.25	3.68	0.349	-0.628	-0.387	0.612	-0.377	0.517	-1.12	2.46
TGAATGAGGTTAAAGATCTGGGAACGTGGCGTCG	2.5	2.16	-0.214	1.46	0.347	3.54	2.7	3.6	1.69	2.98	2.25	2.86	1.17	-0.223	0.811	1.19	-0.0436	1.8	-0.239	1.93
